Among the data in ChEMBL document CHEMBL2218924, “A broad activity screen in support of a chemogenomic map for kinase signalling research and drug discovery” (Biochem J, 2013) are residual activity values, retold here.

In assay [1] the target is Mitogen-activated protein kinase 10 (Homo sapiens) (UniProt P53779). As to conditions: at 10 µM.
Assay [2] deals with Vascular endothelial growth factor receptor 2 (Homo sapiens) (UniProt P35968). As to conditions: at 1 µM.
Assay [3] shares this target. As to conditions: at 10 µM.
For assay [4], the target named is LIM domain kinase 1 (Homo sapiens) (UniProt P53667). Particulars: at 1 µM.
For assay [5] the target is unchanged. As to conditions: at 10 µM.
Assay [6] deals with T1, Serine/threonine-protein kinase STK11 (Homo sapiens) (UniProt Q15831).
T1 sequence (whole entry): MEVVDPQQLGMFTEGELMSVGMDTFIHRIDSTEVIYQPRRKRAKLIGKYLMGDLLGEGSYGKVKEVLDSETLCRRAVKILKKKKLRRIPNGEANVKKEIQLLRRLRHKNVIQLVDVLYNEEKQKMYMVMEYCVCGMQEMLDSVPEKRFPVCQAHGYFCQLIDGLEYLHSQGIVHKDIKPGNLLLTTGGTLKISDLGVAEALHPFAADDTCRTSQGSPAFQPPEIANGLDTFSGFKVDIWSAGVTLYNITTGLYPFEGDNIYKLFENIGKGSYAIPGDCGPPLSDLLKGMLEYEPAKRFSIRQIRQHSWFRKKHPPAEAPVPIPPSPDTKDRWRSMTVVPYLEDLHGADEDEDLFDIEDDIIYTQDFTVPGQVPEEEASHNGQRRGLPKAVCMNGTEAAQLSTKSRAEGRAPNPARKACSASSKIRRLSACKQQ
As to conditions: at 1 µM.

The target of assay [7] is T1, Serine/threonine-protein kinase STK11 (Homo sapiens). As to conditions: at 10 µM.
The target of assay [8] is Serine/threonine-protein kinase 10 (Homo sapiens) (UniProt O94804). Particulars: at 1 µM.
The target is the same in assay [9]. As to conditions: at 10 µM.
Assay [10] deals with Tyrosine-protein kinase Lck (Homo sapiens) (UniProt P06239). Particulars: at 1 µM.
Assay [11] shares this target. As to conditions: at 10 µM.
Assay [12] has the same target. Particulars: at 1 µM. This is another data set of the same source.
The target is the same in assay [13]. Particulars: at 10 µM. This is another data set of the same source.
The target of assay [14] is Tyrosine-protein kinase Lyn (Homo sapiens) (UniProt P07948). Particulars: at 1 µM.
Assay [15] has the same target. Particulars: at 10 µM.
Assay [16] concerns the target Mitogen-activated protein kinase 3 (Homo sapiens) (UniProt P27361). Particulars: at 1 µM.
Assay [17] shares this target. Particulars: at 10 µM.
Assay [18] deals with Mitogen-activated protein kinase 1 (Homo sapiens) (UniProt P28482). Particulars: at 1 µM.
The target is the same in assay [19]. Particulars: at 10 µM.
Assay [20] deals with MAP kinase-activated protein kinase 2 (Homo sapiens) (UniProt P49137). As to conditions: at 1 µM.
Chain of MAP kinase-activated protein kinase 2 (Homo sapiens) (P49137 whole entry, looked up): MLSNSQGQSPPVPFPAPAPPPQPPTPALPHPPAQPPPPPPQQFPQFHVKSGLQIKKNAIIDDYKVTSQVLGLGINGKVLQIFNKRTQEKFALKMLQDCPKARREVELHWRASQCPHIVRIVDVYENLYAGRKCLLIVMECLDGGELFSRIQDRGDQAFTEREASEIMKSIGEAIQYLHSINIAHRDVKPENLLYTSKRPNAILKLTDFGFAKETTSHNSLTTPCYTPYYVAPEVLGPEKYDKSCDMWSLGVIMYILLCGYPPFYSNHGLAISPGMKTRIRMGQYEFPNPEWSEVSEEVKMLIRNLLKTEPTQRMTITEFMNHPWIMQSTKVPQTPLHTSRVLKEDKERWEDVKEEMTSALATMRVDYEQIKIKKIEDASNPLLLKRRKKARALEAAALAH

Chain of Mitogen-activated protein kinase 3 (Homo sapiens) (P27361 whole entry): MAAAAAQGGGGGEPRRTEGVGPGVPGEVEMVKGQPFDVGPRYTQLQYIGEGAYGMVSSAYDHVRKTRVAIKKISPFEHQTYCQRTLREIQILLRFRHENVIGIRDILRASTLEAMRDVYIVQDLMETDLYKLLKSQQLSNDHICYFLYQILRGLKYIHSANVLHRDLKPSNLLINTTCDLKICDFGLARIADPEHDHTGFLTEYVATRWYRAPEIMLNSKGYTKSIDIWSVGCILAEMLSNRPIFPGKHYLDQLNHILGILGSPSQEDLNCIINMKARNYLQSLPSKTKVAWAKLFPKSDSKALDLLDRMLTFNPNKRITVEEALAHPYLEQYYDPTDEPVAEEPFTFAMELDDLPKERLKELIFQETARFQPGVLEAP
Chain of LIM domain kinase 1 (Homo sapiens) (P53667 whole entry, looked up, the tested form may be a part): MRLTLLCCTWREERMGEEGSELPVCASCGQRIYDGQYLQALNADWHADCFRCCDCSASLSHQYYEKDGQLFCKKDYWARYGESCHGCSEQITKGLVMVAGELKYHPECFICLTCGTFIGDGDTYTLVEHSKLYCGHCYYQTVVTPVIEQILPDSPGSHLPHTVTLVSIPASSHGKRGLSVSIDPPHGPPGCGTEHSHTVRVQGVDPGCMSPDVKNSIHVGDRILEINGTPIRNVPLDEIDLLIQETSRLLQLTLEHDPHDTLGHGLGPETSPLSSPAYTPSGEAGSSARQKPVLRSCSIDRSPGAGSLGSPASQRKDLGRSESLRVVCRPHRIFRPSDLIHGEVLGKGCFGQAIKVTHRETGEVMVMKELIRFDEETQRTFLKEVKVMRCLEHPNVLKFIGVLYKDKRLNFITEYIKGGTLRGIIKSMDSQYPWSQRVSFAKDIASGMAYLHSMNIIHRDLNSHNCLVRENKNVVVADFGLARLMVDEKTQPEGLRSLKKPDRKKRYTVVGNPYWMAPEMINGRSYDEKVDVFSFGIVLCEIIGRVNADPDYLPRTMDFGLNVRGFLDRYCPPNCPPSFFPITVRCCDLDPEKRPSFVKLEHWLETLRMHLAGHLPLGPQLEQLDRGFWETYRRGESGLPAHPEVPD
Chain of Tyrosine-protein kinase Lyn (Homo sapiens) (P07948 2-512 limits assumed): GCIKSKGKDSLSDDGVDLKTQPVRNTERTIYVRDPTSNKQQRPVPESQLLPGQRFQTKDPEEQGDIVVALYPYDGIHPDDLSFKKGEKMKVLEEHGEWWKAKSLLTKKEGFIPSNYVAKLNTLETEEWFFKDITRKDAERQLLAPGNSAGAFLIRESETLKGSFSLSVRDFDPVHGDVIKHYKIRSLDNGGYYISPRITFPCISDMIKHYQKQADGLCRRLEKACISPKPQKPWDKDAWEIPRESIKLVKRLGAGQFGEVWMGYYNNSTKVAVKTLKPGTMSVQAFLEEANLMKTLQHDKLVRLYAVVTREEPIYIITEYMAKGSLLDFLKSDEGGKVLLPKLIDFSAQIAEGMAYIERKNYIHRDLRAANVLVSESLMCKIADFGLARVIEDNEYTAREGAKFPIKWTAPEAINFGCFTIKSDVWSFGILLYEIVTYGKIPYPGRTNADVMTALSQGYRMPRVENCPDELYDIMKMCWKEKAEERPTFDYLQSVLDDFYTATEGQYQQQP
Chain of Vascular endothelial growth factor receptor 2 (Homo sapiens) (P35968 whole entry): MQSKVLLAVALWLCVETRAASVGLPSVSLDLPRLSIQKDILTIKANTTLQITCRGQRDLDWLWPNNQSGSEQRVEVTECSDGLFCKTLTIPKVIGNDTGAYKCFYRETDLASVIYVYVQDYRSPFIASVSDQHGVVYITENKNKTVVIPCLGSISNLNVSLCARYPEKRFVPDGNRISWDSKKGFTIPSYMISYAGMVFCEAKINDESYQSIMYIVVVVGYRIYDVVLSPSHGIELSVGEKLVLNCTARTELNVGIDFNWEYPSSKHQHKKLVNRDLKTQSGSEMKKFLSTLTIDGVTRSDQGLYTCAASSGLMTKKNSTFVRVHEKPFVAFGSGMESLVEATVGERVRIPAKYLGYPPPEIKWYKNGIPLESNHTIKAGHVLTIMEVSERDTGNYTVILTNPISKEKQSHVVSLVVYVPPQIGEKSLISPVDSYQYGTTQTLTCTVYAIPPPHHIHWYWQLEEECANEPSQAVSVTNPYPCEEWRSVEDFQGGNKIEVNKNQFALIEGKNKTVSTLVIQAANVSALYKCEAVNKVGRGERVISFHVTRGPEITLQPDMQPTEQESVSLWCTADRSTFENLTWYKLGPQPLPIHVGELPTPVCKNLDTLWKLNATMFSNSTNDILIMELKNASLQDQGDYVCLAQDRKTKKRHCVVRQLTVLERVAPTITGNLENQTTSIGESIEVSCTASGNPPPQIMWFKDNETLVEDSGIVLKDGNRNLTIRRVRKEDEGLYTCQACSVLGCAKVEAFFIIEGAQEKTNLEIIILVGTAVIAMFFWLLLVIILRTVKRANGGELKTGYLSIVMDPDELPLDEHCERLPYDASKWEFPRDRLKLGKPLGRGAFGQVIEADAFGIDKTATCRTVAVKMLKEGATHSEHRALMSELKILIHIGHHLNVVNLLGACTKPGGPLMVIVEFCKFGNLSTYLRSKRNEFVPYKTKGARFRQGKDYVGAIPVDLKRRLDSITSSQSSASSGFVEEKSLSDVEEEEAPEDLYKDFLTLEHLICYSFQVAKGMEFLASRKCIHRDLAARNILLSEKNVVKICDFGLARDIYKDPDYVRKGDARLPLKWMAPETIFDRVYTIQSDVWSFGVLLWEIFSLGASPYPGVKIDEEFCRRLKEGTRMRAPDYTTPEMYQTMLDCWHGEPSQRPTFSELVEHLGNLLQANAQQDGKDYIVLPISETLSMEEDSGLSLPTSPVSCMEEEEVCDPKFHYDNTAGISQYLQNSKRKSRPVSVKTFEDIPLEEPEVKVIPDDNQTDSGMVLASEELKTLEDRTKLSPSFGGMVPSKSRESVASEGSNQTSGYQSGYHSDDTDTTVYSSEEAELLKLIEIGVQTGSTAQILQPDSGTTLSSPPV
Chain of Serine/threonine-protein kinase 10 (Homo sapiens) (O94804 whole entry, looked up): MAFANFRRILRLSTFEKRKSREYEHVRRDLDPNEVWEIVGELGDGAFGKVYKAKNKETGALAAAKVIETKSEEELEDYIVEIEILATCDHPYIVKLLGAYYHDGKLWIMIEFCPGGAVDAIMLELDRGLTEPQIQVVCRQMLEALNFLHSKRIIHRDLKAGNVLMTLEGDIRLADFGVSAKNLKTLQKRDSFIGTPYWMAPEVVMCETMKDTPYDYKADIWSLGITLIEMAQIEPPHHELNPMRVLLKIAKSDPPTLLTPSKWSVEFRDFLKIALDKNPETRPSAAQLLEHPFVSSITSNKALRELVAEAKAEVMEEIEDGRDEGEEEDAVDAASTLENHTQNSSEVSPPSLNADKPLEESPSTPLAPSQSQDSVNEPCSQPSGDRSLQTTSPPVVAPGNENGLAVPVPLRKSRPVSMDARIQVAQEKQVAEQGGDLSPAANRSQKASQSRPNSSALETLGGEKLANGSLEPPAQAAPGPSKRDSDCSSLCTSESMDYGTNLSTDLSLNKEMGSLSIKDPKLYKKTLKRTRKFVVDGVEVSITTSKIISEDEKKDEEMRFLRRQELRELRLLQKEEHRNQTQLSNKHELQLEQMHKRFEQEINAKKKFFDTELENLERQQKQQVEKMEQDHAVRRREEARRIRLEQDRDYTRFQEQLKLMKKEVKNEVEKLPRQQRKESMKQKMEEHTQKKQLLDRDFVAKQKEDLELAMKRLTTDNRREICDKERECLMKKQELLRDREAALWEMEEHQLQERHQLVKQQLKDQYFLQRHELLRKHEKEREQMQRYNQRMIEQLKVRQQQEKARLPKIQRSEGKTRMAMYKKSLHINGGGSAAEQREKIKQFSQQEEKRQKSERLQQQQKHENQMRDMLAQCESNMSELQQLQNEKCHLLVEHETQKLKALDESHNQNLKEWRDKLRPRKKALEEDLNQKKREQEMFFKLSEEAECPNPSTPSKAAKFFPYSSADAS
Chain of Mitogen-activated protein kinase 1 (Homo sapiens) (P28482 whole entry): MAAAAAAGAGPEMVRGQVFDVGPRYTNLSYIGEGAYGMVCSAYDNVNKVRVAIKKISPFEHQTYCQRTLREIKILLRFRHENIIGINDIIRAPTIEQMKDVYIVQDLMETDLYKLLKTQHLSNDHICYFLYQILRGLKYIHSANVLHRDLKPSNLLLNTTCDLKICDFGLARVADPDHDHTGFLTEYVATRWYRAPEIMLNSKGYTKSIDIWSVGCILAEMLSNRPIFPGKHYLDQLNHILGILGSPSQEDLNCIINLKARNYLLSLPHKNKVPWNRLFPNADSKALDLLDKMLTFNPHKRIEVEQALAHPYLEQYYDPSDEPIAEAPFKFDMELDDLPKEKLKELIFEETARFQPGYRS

`Oc1c2ccccc2c2c3c(cccc13)N=N2`: the residual activity in assay [1] was -6%; in [2], 17%; in assay [3], 3%; in [4] it was 64%; in assay [5], 30%; in assay [6] it was 75%. Besides, the residual activity was found to be 41% in assay [7]; 87% in assay [8]; 62% in assay [9]; 70% in assay [10]; 69% in assay [11]; 89% in [12]. The residual activity was determined as 43% in assay [13]; 70% in [14]; 30% in [15]; 59% in [16]; 72% in assay [17]; 88% in assay [18]. In addition, the results for the residual activity in assay [19] and in assay [20] were 55% and 79%, respectively.

With `CCN(CC)CCCCN1c2ccccc2Oc2ccc(Cl)cc21`, the residual activity in assay [1] was determined as 137%; in [2], 112%; in [3], 104%; in [4], 133%; in assay [5], 98%; in assay [6], 103%. The residual activity in assay [7] was found to be 94%; in assay [8], 110%; in assay [9] it was 100%; in [10], 84%; in [11], 120%; in [12] it was 101%. The residual activity is 64% in assay [13]; 102% in [14]; 67% in assay [15]; 112% in assay [16]; 114% in [17]; 116% in [18]. Besides, the residual activity in [19] was determined as 104%; in assay [20], 115%.

Consider `COc1ccc(CNc2nc(N(CCO)CCO)nc3c2ncn3C(C)C)cc1`, for which the residual activity in assay [1] was 70%; in assay [2], 79%; in [3], 74%; in [4] it was 90%; in assay [5], 88%; in [6], 126%. The residual activity in assay [7] is 73%; in assay [8], 101%; in assay [9], 88%; in [10] it was 62%; in assay [11], 77%; in [12], 104%. Besides, the residual activity in assay [13] worked out at 79%; in assay [14], 74%; in [15] it was 78%; in assay [16], 91%; in assay [17], 87%; in assay [18], 123%. Further, the residual activity in [19] was found to be 87%; in assay [20], 96%.

On to `COc1ccc(S(=O)(=O)N(CCO)c2ccccc2CN(C)C/C=C/c2ccc(Cl)cc2)cc1`, for which the residual activity in [1] is 88%; in assay [2] it was 100%; in [3] it was 95%; in assay [4] it was 93%; in assay [5], 83%; in assay [6], 100%. In addition, the residual activity was determined as 93% in assay [7]; 107% in [8]; 89% in assay [9]; 80% in assay [10]; 51% in [11]; 105% in [12]. The residual activity in [13] was 43%; in assay [14], 97%; in [15], 65%; in assay [16], 82%; in [17] it was 70%; in assay [18], 111%. In addition, the residual activity in assay [19] was 103%; in assay [20], 78%.

`Ic1cccc(CSc2nnc(-c3ccncc3)o2)c1`: the residual activity in [1] amounted to 68%; in assay [2], 77%; in [3] it was 65%; in assay [4], 84%; in [5] it was 75%; in assay [6], 96%. Further, the residual activity in [7] is 94%; in [8] it was 104%; in assay [9], 95%; in assay [10] it was 58%; in assay [11], 66%; in assay [12], 82%. Besides, the residual activity in assay [13] came out at 87%; in assay [14] it was 63%; in assay [15], 47%; in assay [16], 82%; in [17] it was 82%; in [18], 111%. Moreover, the residual activity in assay [19] amounted to 83%; in assay [20] it was 77%.

Regarding `O=C1NC(=O)c2c1c1c3ccccc3[nH]c1c1[nH]c3cc(Br)ccc3c21`, the residual activity stood at 67% in assay [1]; 70% in assay [2]; 58% in [3]; 99% in [4]; 76% in [5]; 96% in assay [6]. In addition, the residual activity in assay [7] turned out to be 100%; in [8], 98%; in assay [9] it was 95%; in assay [10] it was 79%; in assay [11], 62%; in [12], 95%. Moreover, the residual activity amounted to 95% in [13]; 72% in assay [14]; 69% in assay [15]; 103% in assay [16]; 104% in [17]; 111% in assay [18]. Also, the figures for the residual activity in [19] and in [20] were 99% and 98%, respectively.

On to `COc1ccc(OC)c2c(=S)c3ccccc3[nH]c12`, for which the residual activity in assay [1] was 65%; in assay [2], 88%; in assay [3], 97%; in assay [4], 93%; in assay [5], 88%; in [6], 97%. In addition, the residual activity in assay [7] turned out to be 95%; in assay [8], 94%; in assay [9], 89%; in assay [10] it was 101%; in assay [11], 101%; in assay [12] it was 103%. The residual activity in assay [13] is 92%; in assay [14], 80%; in [15], 84%; in assay [16], 97%; in assay [17] it was 112%; in assay [18], 111%. For the same compound, the residual activity in assay [19] was 101%; in assay [20] it was 102%.

As to `CC#CC(=O)Nc1cc2c(Nc3ccc(F)c(Cl)c3)ncnc2cn1`, the residual activity in assay [1] is 61%; in assay [2], 107%; in [3], 86%; in assay [4], 100%; in [5], 91%; in assay [6], 102%. Moreover, the residual activity in assay [7] came out at 98%; in [8] it was 96%; in assay [9], 86%; in [10], 105%; in assay [11], 71%; in [12], 97%. Further, the residual activity in assay [13] was found to be 84%; in assay [14], 78%; in assay [15] it was 51%; in assay [16] it was 100%; in [17], 88%; in assay [18] it was 101%. Further, the residual activity in assay [19] was determined as 103%; in assay [20] it was 89%.

With `Cn1cc(/C=C2\C(=O)Nc3ccc(S(N)(=O)=O)cc32)c2ccccc21`, the residual activity in [1] came to 40%; in assay [2], 28%; in assay [3], 7%; in assay [4] it was 101%; in [5], 53%; in [6] it was 103%. Besides, the residual activity came out at 100% in [7]; 45% in assay [8]; 7% in assay [9]; 20% in assay [10]; 14% in [11]; 30% in assay [12]. In addition, the residual activity in assay [13] stood at 34%; in assay [14], 10%; in assay [15], 1%; in assay [16] it was 85%; in assay [17], 90%; in [18] it was 106%. Moreover, the residual activity in assay [19] was 103%; in assay [20], 83%.

For `O=C1Nc2ccc(Br)cc2/C1=C\c1cc2c([nH]1)CCCC2`, the residual activity in assay [2] amounted to 12%; in assay [3] it was 4%; in [6], 97%; in assay [7], 99%; in assay [8], 74%; in assay [9] it was 76%. For the same compound, the residual activity in assay [14] is 21%; in assay [15], 22%; in assay [18] it was 104%; in assay [19], 106%; in assay [20] it was 108%.

For the compound `Nc1cccc(-c2cc3c(Oc4cccc(O)c4)ncnc3[nH]2)c1`, the residual activity in assay [1] is 57%; in assay [2], 5%; in [3], 2%; in [4], 14%; in assay [5], 4%; in [6] it was 67%. In addition, the residual activity in assay [7] came out at 11%; in [8], 34%; in [9], 9%; in [10], 3%; in assay [11], 7%; in assay [12], 4%. The residual activity is 0% in [13]; 2% in [14]; -1% in assay [15]; 120% in assay [18]; 83% in assay [19]; 71% in assay [20].

Consider `Cc1ccc(S(=O)(=O)/C=C/C#N)cc1`, for which the residual activity in assay [1] amounted to 84%; in [2] it was 101%; in assay [3], 95%; in [4] it was 92%; in assay [5], 92%; in assay [6] it was 94%. In addition, the residual activity is 100% in assay [7]; 109% in assay [8]; 108% in assay [9]; 96% in assay [10]; 94% in assay [11]; 87% in [12]. Moreover, the residual activity in assay [13] was 97%; in assay [14] it was 92%; in [15] it was 94%; in [16] it was 97%; in [17] it was 114%; in assay [18], 113%. The residual activity in [19] is 110%; in assay [20], 93%.

In the case of `Cc1cc2ncc(-c3ccccc3)nc2cc1C`, the residual activity in assay [1] is 70%; in assay [2], 92%; in assay [3] it was 79%; in [4], 109%; in assay [5] it was 93%; in assay [6] it was 108%. Moreover, the residual activity in assay [7] worked out at 99%; in assay [8], 89%; in assay [9] it was 93%; in [11] it was 97%; in assay [12] it was 91%; in assay [13], 101%. Also, the residual activity in assay [14] was 74%; in [15], 75%; in assay [16] it was 87%; in assay [17], 86%; in assay [18], 100%; in [19] it was 100%.

Take `c1ccc(-c2n[nH]c3c2oc2ccccc23)cc1`: the residual activity in assay [1] was determined as 32%; in assay [2], 5%; in assay [3], 3%; in assay [4], 88%; in assay [5], 64%; in [8] it was 92%. Besides, the residual activity in assay [9] is 70%; in assay [14] it was 68%; in assay [15] it was 30%; in assay [16] it was 86%; in [17], 80%.

Turning to `Cc1cccc(-c2[nH]c(C(C)(C)C)nc2-c2ccc3c(c2)OCO3)n1`, the residual activity came to 85% in assay [1]; 101% in assay [2]; 79% in assay [3]; 95% in [5]; 102% in assay [6]; 101% in assay [7]. Also, the residual activity in assay [8] amounted to 87%; in [9] it was 106%; in [10], 146%; in assay [11], 86%; in [12] it was 95%; in assay [13] it was 92%. Also, the residual activity in assay [14] was 91%; in assay [15], 76%; in assay [16] it was 90%; in [17], 94%; in [18] it was 105%; in assay [20] it was 92%.
